# Test system: Pseudomonas aeruginosa PA14 dppBCDF deletion mutant
# Assay: respiration area under curve with compound as sole nitrogen source, 24 h (OmniLog AUC (arbitrary units)); higher = more respiration / better utilisation as nitrogen source, active = 2000 or more; extreme values may be limits of the assay
# Protocol: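 Biolog Phenotype MicroArray plates PM6-PM8: each di/tripeptide is the sole nitrogen source. Tetrazolium reduction was read in the OmniLog every 15 min for 24 h at 37°C and summarised as area under the respiration curve (arbitrary units). Values below 2000 count as no respiration. Strain is the dipeptide ABC transporter deletion mutant.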
row,Structure (SMILES),respiration area under curve
1,CC(C)[C@H](NC(=O)[C@@H](N)CO)C(=O)O (plate: PM7),3050 (active)
2,CC[C@H](C)[C@H](N)C(=O)N[C@@H](Cc1ccccc1)C(=O)O (plate: PM6),52.2 (inactive)
3,C[C@@H](N)C(=O)NCC(=O)O (plate: PM8),0 (inactive)
4,C[C@H](N)C(=O)N[C@@H](C)C(=O)N[C@@H](C)C(=O)O (plate: PM8),6480 (active)
5,NC(N)=NCCC[C@H](N)C(=O)N[C@@H](Cc1ccccc1)C(=O)O (plate: PM6),8100 (active)
6,CSCC[C@H](NC(=O)[C@H](C)N)C(=O)O (plate: PM8),2300 (active)
7,CC(C)[C@H](NC(=O)CN)C(=O)O (plate: PM6),124 (inactive)
8,NC(=O)CC[C@H](N)C(=O)N[C@@H](CCC(=O)O)C(=O)O (plate: PM8),3750 (active)
9,NC(=O)CC[C@H](NC(=O)[C@@H](N)CO)C(=O)O (plate: PM8),558 (inactive)
10,NC(=O)C[C@H](N)C(=O)N[C@@H](CCC(=O)O)C(=O)O (plate: PM6),1590 (inactive)
11,N[C@@H](CC(=O)O)C(=O)N[C@@H](CC(=O)O)C(=O)O (plate: PM6),12.5 (inactive)
12,CSCC[C@H](N)C(=O)NCC(=O)O (plate: PM7),33.2 (inactive)
13,C[C@H](NC(=O)[C@@H]1CCCN1)C(=O)O (plate: PM7),103 (inactive)
14,NCC(=O)N[C@@H](Cc1ccccc1)C(=O)N[C@@H](Cc1ccccc1)C(=O)O (plate: PM8),1840 (inactive)
15,NCC(=O)N1CCC[C@H]1C(=O)O (plate: PM6),0 (inactive)
16,CC(C)[C@H](N)C(=O)N[C@@H](CCC(=O)O)C(=O)O (plate: PM8),0 (inactive)
17,NC(N)=NCCC[C@H](NC(=O)[C@@H](N)CCCN=C(N)N)C(=O)O (plate: PM6),9250 (active)
18,N[C@@H](CC(=O)O)C(=O)N[C@@H](Cc1c[nH]c2ccccc12)C(=O)O (plate: PM6),1260 (inactive)
19,CC(C)[C@@H](NC(=O)CN)C(=O)O (plate: PM8),0 (inactive)
20,N[C@@H](Cc1ccccc1)C(=O)NCC(=O)NCC(=O)O (plate: PM8),1300 (inactive)

row,Structure (SMILES),respiration area under curve
1,C[C@@H](O)[C@H](N)C(=O)N[C@@H](CCC(=O)O)C(=O)O (plate: PM7),34.2 (inactive)
2,NCC(=O)N[C@H](CC(=O)O)C(=O)O (plate: PM8),0 (inactive)
3,C[C@H](N)C(=O)N[C@@H](CC(N)=O)C(=O)O (plate: PM6),6980 (active)
4,NC(=O)C[C@H](NC(=O)[C@@H]1CCCN1)C(=O)O (plate: PM8),5910 (active)
5,CC(C)[C@H](NC(=O)[C@@H](N)CCC(=O)O)C(=O)O (plate: PM6),0 (inactive)
6,CC(C)[C@H](N)C(=O)N[C@@H](CC(=O)O)C(=O)O (plate: PM7),18 (inactive)
7,CC[C@H](C)[C@H](N)C(=O)N[C@@H](CCC(N)=O)C(=O)O (plate: PM6),873 (inactive)
8,N[C@@H](Cc1ccc(O)cc1)C(=O)N[C@@H](CCC(=O)O)C(=O)O (plate: PM7),277 (inactive)
9,CC(C)[C@H](NC(=O)[C@H](C)N)C(=O)O (plate: PM8),700 (inactive)
10,CCC(C)C(N)C(=O)NC(CC(N)=O)C(=O)O (stereo not given) (plate: PM8),488 (inactive)
11,CC(C)C[C@H](NC(=O)[C@@H]1CCCN1)C(=O)O (plate: PM7),626 (inactive)
12,CC[C@H](C)[C@H](NC(=O)[C@@H]1CCCN1)C(=O)O (plate: PM8),1 (inactive)
13,O=C(O)[C@H](Cc1ccccc1)NC(=O)[C@@H]1CCCN1 (plate: PM7),3470 (active)
14,NC(=O)CC[C@H](NC(=O)[C@@H](N)Cc1ccc(O)cc1)C(=O)O (plate: PM7),10600 (active)
15,CC(C)[C@H](N)C(=O)N[C@@H](Cc1ccccc1)C(=O)O (plate: PM8),3500 (active)
16,C[C@H](N)C(=O)NCC(=O)O (plate: PM6),3630 (active)
17,CC[C@H](C)[C@H](N)C(=O)N[C@H](C(=O)O)C(C)C (plate: PM6),545 (inactive)
18,NCC(=O)N[C@@H](Cc1ccc(O)cc1)C(=O)O (plate: PM6),216 (inactive)
19,NC(=O)CC[C@H](N)C(=O)NCC(=O)O (plate: PM6),2500 (active)
20,CSCC[C@H](N)C(=O)N[C@@H](CC(C)C)C(=O)O (plate: PM7),247 (inactive)
